Assay results: PubChem BioAssay (EPA / NIEHS)
Results filed as inconclusive are left out. Calls of active or inactive are those of the source. Rule for the calls: active = hit-call score of the fitted dose curve at least 0.9, where 1 is the maximum; inconclusive = response in the unintended direction; inactive = score below 0.9.

These compounds were tested against Nucleoli Translocation, AR (gene 367) (UniProt P10275) (assay: UPITT_HCI_U2OS_AR_TIF2_Nucleoli_Agonist: University of Pittsburgh U2OS Androgen Receptor-Transcriptional Intermediary Factor 2 (AR-TIF2) Agonism High Content Imaging Assay for Nucleoli Translocation (AID 2283998)).
Sequence of Nucleoli Translocation, AR (gene 367) (P10275 whole entry, looked up, the tested form may be a part): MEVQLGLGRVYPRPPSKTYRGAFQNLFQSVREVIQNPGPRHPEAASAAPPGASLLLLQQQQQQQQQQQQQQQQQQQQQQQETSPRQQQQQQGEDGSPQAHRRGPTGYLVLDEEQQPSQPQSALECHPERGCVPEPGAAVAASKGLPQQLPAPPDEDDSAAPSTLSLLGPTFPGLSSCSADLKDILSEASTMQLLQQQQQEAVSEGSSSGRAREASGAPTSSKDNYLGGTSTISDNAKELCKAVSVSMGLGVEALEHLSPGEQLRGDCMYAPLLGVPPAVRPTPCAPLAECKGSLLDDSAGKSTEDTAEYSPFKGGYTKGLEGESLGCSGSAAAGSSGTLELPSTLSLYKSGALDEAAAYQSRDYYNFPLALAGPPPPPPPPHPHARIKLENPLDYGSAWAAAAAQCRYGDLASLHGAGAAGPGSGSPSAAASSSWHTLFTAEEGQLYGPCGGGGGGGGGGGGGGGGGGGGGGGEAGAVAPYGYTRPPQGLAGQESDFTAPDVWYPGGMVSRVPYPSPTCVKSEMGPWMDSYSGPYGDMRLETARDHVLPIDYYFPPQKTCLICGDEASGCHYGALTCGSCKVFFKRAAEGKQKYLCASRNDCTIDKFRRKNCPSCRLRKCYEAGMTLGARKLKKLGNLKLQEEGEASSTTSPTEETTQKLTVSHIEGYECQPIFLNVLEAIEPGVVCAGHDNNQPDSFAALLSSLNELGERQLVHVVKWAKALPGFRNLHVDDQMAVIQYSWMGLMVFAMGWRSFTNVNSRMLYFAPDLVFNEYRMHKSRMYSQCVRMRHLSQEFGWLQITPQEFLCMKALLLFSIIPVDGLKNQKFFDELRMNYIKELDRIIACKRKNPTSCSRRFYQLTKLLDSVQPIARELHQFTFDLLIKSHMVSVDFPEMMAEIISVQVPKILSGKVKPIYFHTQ
Description: UPITT_AR_TIF2_PPIB is a cell-based, high-content imaging assay that uses U2OS, a human osteosarcoma cell line, expressing a human androgen receptor fused to red fluorescent protein and the coactivator TIF2 fused to green fluorescent protein. UPITT_HCI_U2OS_AR_TIF2_Nucleoli_Agonist is one of four assay components measured from the UPITT_AR_TIF2_PPIB assay. It is designed to make measurements of red fluorescence localized in the nucleolar region of the cell nucleus as detected with high-content fluorescent imaging.Data from the assay component UPITT_HCI_U2OS_AR_TIF2_Nucleoli_Agonist was analyzed into 1 assay endpoint. This assay endpoint, UPITT_HCI_U2OS_AR_TIF2_Nucleoli_Agonist, was analyzed in the positive analysis fitting direction relative to DMSO as the baseline of activity. Using a type of binding reporter, measures of receptor for gain-of-signal activity can be used to understand the binding at the pathway-level as it relates to the gene AR.
Daughter plates containing 2 uL of 10 mM compounds in DMSO were prepared and replicated from the 384-well Library of Pharmacologically Active Compounds (LOPAC) master plates using the Bravo outfitted with a 384-well transfer head. Aluminum adhesive plate seals were applied with an Abgene Seal-IT 100 (Rochester, NY) plate sealer, and the plates were stored at -20 C in a Matrical MatriMinistore (Spokane, WA) automated compound storage and retrieval system. For screening, LOPAC daughter plates were withdrawn from -20C storage, thawed to ambient temperature, centrifuged 1-2 min at 50 g, and the plate seals were removed before the transfer of 98 uL of serum-free tissue culture medium (SFM) into wells using the BioTek Microflo liquid handler (BioTek, Winooski, VT) to generate a 200 uM intermediate stock concentration of library compounds (2.0% DMSO). The diluted compounds were mixed by repeated aspiration and dispensation using a 384-well P30 dispensing head on the Evolution P3 (EP3) liquid handling platform (PerkinElmer, Waltham, MA) and then 5 uL of diluted compounds was transferred to the wells of assay plates. In the LOPAC screen, compounds were individually tested at a final concentration of 20 uM (0.2% DMSO). After the diluted compounds had been transferred from the daughter plates to the primary HCS assay plates, aluminum adhesive plate seals were applied and the diluted daughter plates were stored frozen at -20C. To confirm active compounds identified in the primary screen, we withdrew the LOPAC daughter plates containing the 200 uM intermediate concentration of library compounds (2.0% DMSO) from -20C storage, thawed them to ambient temperature, centrifuged them for 1-2 min at 50 g, and removed the plate seals. A work list was generated to direct the Multiprobe Janus liquid handling platform (PerkinElmer) to cherry pick 75 uL from the wells of the diluted daughter plates that were flagged active in the primary screen and to reformat these into a 384-well plate hit confirmation daughter plate. Five microliters of primary HCS active compounds was then transferred into triplicate wells of assay plates using a 384-well P30 dispensing head on the Evolution P3 (EP3) liquid handling platform (PerkinElmer). […] Daughter plates containing 2 uL of the serially diluted compounds in DMSO were prepared and replicated from the 384-well serial dilution master plates using the Bravo outfitted with a 384-well transfer head. Aluminum adhesive plate seals were applied and plates were stored at -20C. For testing in the bioassays, daughter plates were withdrawn from -20C storage, thawed to ambient temperature, centrifuged for 1-2 min at 50 g, and the plate seals were removed before the transfer of 38 uL of SFM into wells using the BioTek Microflo liquid handler (BioTek) to generate an intermediate stock concentration of library compounds ranging from 1.95 to 500 uM (5.0% DMSO). […]

With `CCOC(=O)COc1cc(-n2ncc(C(F)(F)F)c(C)c2=O)c(F)cc1Cl` as the compound, how does the outcome read?
The outcome was “inactive”.

Which outcome does the source give for `O=C(c1ccccc1)C1CCCCC1` here?
The outcome was “inactive”.

Which outcome does the source give for `Cc1nn(C)c(Oc2ccccc2)c1C=NOCc1ccc(C(=O)OC(C)(C)C)cc1` here?
The outcome was “inactive”.

With `O=C(c1ccc(O)cc1O)c1ccc(O)cc1O` as the compound, how does the outcome read?
The outcome was “inactive”.

How did the outcome turn out when `CCCOC(=O)c1ccc(C(=O)OCCC)nc1` was run?
Its outcome is “inactive”.

`C[C@]12CC[C@@H]3c4ccc(O)cc4C[C@@H](CCCCCCCCCS(=O)CCCC(F)(F)C(F)(F)F)[C@H]3[C@@H]1CC[C@@H]2O` (stereo partly drawn) was tested. Which outcome did it give?
Its outcome is “inactive”.

For `N#CSCSc1nc2ccccc2s1`, which AC50 is on record?
The AC50 was 13 µM (active).

Which outcome does the source give for `O=C(O)C1(C(=O)Nc2ccc(Cl)cc2Cl)CC1` here?
The outcome was “inactive”.

How did the outcome turn out when `CCSC(=O)N(CC(C)C)CC(C)C` was run?
Its outcome is “inactive”.

For `CCCN(CCC)C(=O)SCC`, which outcome is on record?
The outcome was “inactive”.

How did the outcome turn out when `CSC(=O)c1cccc2nnsc12` was run?
The outcome was “inactive”.

For `CC(C)(c1ccc(O)cc1)c1ccc(O)cc1`, which AC50 is on record?
The AC50 was 73.3 µM (active).

How did the outcome turn out when `COC(=O)CSc1cc(N=c2sc(=O)n3n2CCCC3)c(F)cc1Cl` was run?
The outcome was “inactive”.
